The target of test [1] is T1, SALL4 ZFC4 R900W (HT-SELEX) (Mus musculus, UniProt Q8BX22 870-940, R900W).
T1 sequence: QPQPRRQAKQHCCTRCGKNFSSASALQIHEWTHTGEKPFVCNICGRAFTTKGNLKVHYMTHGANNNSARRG
Kind of test: HT-SELEX; high values mean tight binding. The note with it: protein: recombinant; vector His6-GST; dsDNA, one strand shown. An outline of the steps: (§1)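 Recombinant mouse SALL4 zinc finger cluster 4 (residues 870–940, 1 µg), purified, was mixed with library DNA (1.5 µg in the first cycle, 200 ng thereafter) in 100 µl of buffer containing 10 mM Tris–HCl pH 7.5, 50 mM NaCl, poly(dI-dC) and DTT, and left for 10 min at room temperature. Complexes were captured on Ni2+ beads, washed, amplified by PCR and reselected for up to 6 cycles in triplicate, after which MiSeq sequencing and a 6-mer scan followed. Binding signal is the read fraction of each canonical k-mer, given as fold change relative to the starting random library.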

In test [2] the target is T2, SALL4 ZFC4 G921D (HT-SELEX) (Mus musculus, UniProt Q8BX22 870-940, G921D).
T2 sequence: T1 sequence with W31R, G52D
Kind of test: HT-SELEX; high values mean tight binding. As to conditions: protein: recombinant; vector His6-GST; dsDNA, one strand shown. The method in brief: as §1

Residue numbers refer to the chain shown, from its start.

Take CGCGGA: the results for the binding signal in test [1] and in test [2] were 0.105 ± 0.00959 fold-change vs cycle 0 and 0.199 ± 0.0519 fold-change vs cycle 0, respectively.
Taken in the same sequence, the figures for AGAGCC were 0.335 ± 0.0199 fold-change vs cycle 0 and 0.505 ± 0.0782 fold-change vs cycle 0.
Consider AGGGCG, for which the values for the binding signal in test [1] and in test [2] were 0.146 ± 0.011 fold-change vs cycle 0 and 0.26 ± 0.0708 fold-change vs cycle 0, respectively.
Regarding GGCGGA, the binding signal in test [1] came to 0.12 ± 0.0101 fold-change vs cycle 0; in test [2], 0.238 ± 0.0604 fold-change vs cycle 0.
Taken in the same sequence, the figures for GCGGCC were 0.0274 ± 0.00551 fold-change vs cycle 0 and 0.107 ± 0.0539 fold-change vs cycle 0.
For CGCGAC the same measures were 0.088 ± 0.0103 fold-change vs cycle 0 and 0.202 ± 0.0599 fold-change vs cycle 0.
For the sequence GCGGCA, the binding signal in test [1] was 0.0597 ± 0.00711 fold-change vs cycle 0; in test [2] it was 0.158 ± 0.0724 fold-change vs cycle 0.
AGCCAG: the binding signal in test [1] is 0.361 ± 0.0134 fold-change vs cycle 0; in test [2], 0.485 ± 0.0483 fold-change vs cycle 0.
As to ACGCTG, the binding signal in test [1] came out at 0.298 ± 0.0226 fold-change vs cycle 0; in test [2] it was 0.41 ± 0.058 fold-change vs cycle 0.
For CGGGGC the same measures were 0.0617 ± 0.00701 fold-change vs cycle 0 and 0.163 ± 0.0639 fold-change vs cycle 0.
For GCCCCA the same measures were 0.158 ± 0.0152 fold-change vs cycle 0 and 0.275 ± 0.0854 fold-change vs cycle 0.
For CAATAG the same measures were 1.34 ± 0.0439 fold-change vs cycle 0 and 1.31 ± 0.0578 fold-change vs cycle 0.
Turning to CCGCTA, the binding signal in test [1] was 0.299 ± 0.0278 fold-change vs cycle 0; in test [2], 0.434 ± 0.0518 fold-change vs cycle 0.
On to CGCCTC, for which the binding signal in test [1] came to 0.152 ± 0.0261 fold-change vs cycle 0; in test [2], 0.277 ± 0.0696 fold-change vs cycle 0.
For the sequence GCGCCA, the figures for the binding signal in test [1] and in test [2] were 0.0557 ± 0.0063 fold-change vs cycle 0 and 0.143 ± 0.0639 fold-change vs cycle 0, respectively.
For GCGCGC the same measures were 0.0165 ± 0.00409 fold-change vs cycle 0 and 0.0747 ± 0.0529 fold-change vs cycle 0.
Consider GCTGCC, for which the binding signal came to 0.109 ± 0.0113 fold-change vs cycle 0 in test [1] and 0.217 ± 0.0947 fold-change vs cycle 0 in test [2].
Taken in the same sequence, the figures for CGCAAC were 0.251 ± 0.0146 fold-change vs cycle 0 and 0.378 ± 0.0552 fold-change vs cycle 0.
For CGCCAA the same measures were 0.185 ± 0.0197 fold-change vs cycle 0 and 0.316 ± 0.0834 fold-change vs cycle 0.
As for CCGCCC, the binding signal in test [1] turned out to be 0.0662 ± 0.0114 fold-change vs cycle 0; in test [2], 0.164 ± 0.0742 fold-change vs cycle 0.
As to GGCTCA, the binding signal in test [1] turned out to be 0.336 ± 0.00359 fold-change vs cycle 0; in test [2] it was 0.477 ± 0.0634 fold-change vs cycle 0.
For GCACCA the same measures were 0.324 ± 0.0178 fold-change vs cycle 0 and 0.451 ± 0.0674 fold-change vs cycle 0.
As for CCCTCG, the binding signal in test [1] was determined as 0.278 ± 0.0226 fold-change vs cycle 0; in test [2], 0.388 ± 0.0906 fold-change vs cycle 0.
GCACGC: the binding signal in test [1] was 0.0991 ± 0.0124 fold-change vs cycle 0; in test [2], 0.21 ± 0.063 fold-change vs cycle 0.
For CAGGCC the same measures were 0.16 ± 0.0134 fold-change vs cycle 0 and 0.277 ± 0.0643 fold-change vs cycle 0.
On to CGACGC, for which the binding signal in test [1] is 0.0904 ± 0.00963 fold-change vs cycle 0; in test [2], 0.193 ± 0.0701 fold-change vs cycle 0.
For CAAGCC the same measures were 0.349 ± 0.0256 fold-change vs cycle 0 and 0.491 ± 0.0577 fold-change vs cycle 0.
For CGGCTA the same measures were 0.246 ± 0.00516 fold-change vs cycle 0 and 0.375 ± 0.0584 fold-change vs cycle 0.
For GAACGC the same measures were 0.308 ± 0.012 fold-change vs cycle 0 and 0.446 ± 0.0568 fold-change vs cycle 0.
Regarding CTTGGC, the binding signal in test [1] stood at 0.308 ± 0.0227 fold-change vs cycle 0; in test [2], 0.45 ± 0.0809 fold-change vs cycle 0.
Taken in the same sequence, the figures for CAGCGA were 0.275 ± 0.0083 fold-change vs cycle 0 and 0.404 ± 0.0764 fold-change vs cycle 0.
For ACCCGG the same measures were 0.233 ± 0.025 fold-change vs cycle 0 and 0.341 ± 0.0691 fold-change vs cycle 0.
For ACCCCC the same measures were 0.324 ± 0.0114 fold-change vs cycle 0 and 0.419 ± 0.0596 fold-change vs cycle 0.
Consider CGTCCC, for which the binding signal in test [1] was 0.238 ± 0.0171 fold-change vs cycle 0; in test [2], 0.351 ± 0.0721 fold-change vs cycle 0.
Taken in the same sequence, the figures for AGGCGC were 0.0722 ± 0.0162 fold-change vs cycle 0 and 0.185 ± 0.0792 fold-change vs cycle 0.
For AGCGGA the same measures were 0.313 ± 0.018 fold-change vs cycle 0 and 0.432 ± 0.054 fold-change vs cycle 0.
GCGGGA: the binding signal was 0.149 ± 0.0162 fold-change vs cycle 0 in test [1] and 0.256 ± 0.0688 fold-change vs cycle 0 in test [2].
For GCGACC the same measures were 0.112 ± 0.0125 fold-change vs cycle 0 and 0.237 ± 0.0806 fold-change vs cycle 0.
On to GGAATA, for which the figures for the binding signal in test [1] and in test [2] were 1.41 ± 0.0506 fold-change vs cycle 0 and 1.35 ± 0.0751 fold-change vs cycle 0, respectively.
For ACGGCA the same measures were 0.221 ± 0.00749 fold-change vs cycle 0 and 0.353 ± 0.0815 fold-change vs cycle 0.
